This excerpt belongs to a sample that is enriched for hits.
D1 mod: D1 CRE-luciferase signal change, two-sided – cell-based, HEK293 D1, dopamine EC30, D1 allosteric modulator project, primary screen. dopamine EC30 potentiation; actives deviate in either direction. B-score at 10 µM. actives 5.9% (n = 58,000). AID 641, 2007;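 active = luminescence count or its row- and column-corrected plate score outside the 99.7% band of the plate's sample wells, on either side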
Target sequence (P21728 whole entry, looked up): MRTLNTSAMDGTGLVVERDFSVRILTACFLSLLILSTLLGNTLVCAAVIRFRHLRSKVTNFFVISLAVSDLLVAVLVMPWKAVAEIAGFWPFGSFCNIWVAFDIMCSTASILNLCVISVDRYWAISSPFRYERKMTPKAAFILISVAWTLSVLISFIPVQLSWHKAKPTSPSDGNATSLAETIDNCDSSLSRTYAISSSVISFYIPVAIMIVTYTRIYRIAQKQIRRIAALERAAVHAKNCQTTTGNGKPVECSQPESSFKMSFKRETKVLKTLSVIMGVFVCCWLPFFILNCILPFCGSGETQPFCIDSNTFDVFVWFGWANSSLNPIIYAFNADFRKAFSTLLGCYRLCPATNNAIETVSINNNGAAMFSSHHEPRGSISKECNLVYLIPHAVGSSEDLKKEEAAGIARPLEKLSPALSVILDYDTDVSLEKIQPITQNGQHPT
PKA kinase inh: inhibitors of human PKA kinase activity, primary screen, biochemical, ATP-depletion luminescence, Kemptide substrate; cAMP-dependent protein kinase catalytic subunit alpha (Homo sapiens), P17612; PKA Kemptide phosphorylation, Kinase-Glo ATP luminescence; inhibition, % at 6 µM; actives 0.1% (n = 65,000); AID 524, 2006;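 active = inhibition above the screen-wide mean inhibition plus 3 SD, cut at about 21% in these data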
DAT uptake mod: changed hDAT dopamine uptake under cocaine IC80, either direction, primary screen, cocaine antagonist project, cell-based, LLC-PK1 hDAT, [14C]-dopamine uptake, MLSMR. Sodium-dependent dopamine transporter (Homo sapiens), Q01959. LLC-PK1 hDAT cells, [14C]-dopamine uptake with cocaine IC80; actives deviate in either direction. B-score at 10 µM. actives 1.3% (n = 110,000). AID 449768, 2010;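 active = Z score or B-score, a plate-position-corrected score, falls beyond the plate's 99.7% confidence bounds, in either direction; inactive = both scores lie inside the 99.7% bounds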
JNK3 inh: JNK3 kinase activity inhibitors, primary screen, biochemical, human, purified enzyme; HTS; inhibition, % at 8 µM; actives 0.61% (n = 60,000); AID 746, 2007; in the data active = inhibition above about 17%
ROCK2 blocker: inhibitors of human ROCK2 kinase, primary screen, biochemical, high-throughput, luminescence. Rho-associated protein kinase 2 (Homo sapiens), O75116. purified ROCK2, Kinase-Glo ATP depletion luminescence. actives 0.35% (n = 60,000). inhibition, % at 6 µM;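 active = inhibition above the screen-wide mean inhibition plus 3 SD, cut at about 18% in these data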
Each line names hits and unclear results; the compound was inactive in the other large screens.

CN(C)CCSc1nc(-c2ccccc2)nc2c1COC(C)(C)C2	DAT uptake mod 3 (no result: D1 mod, PKA kinase inh, JNK3 inh, ROCK2 blocker)
Cc1nc(-c2ccccn2)sc1C(=O)Nc1ccc(Cl)c(Cl)c1	none (no result: D1 mod, PKA kinase inh, JNK3 inh, ROCK2 blocker)
Cc1ccccc1Oc1ccc(Oc2ccccc2C)nn1	none
COc1cc(NC(=O)Cn2nc(C(F)(F)F)c3c2CCCC3)cc(OC)c1OC	none (no result: D1 mod, PKA kinase inh, JNK3 inh, ROCK2 blocker)
COc1ccc(-n2ncc3c(N4CCN(c5cccc(C)c5C)CC4)ncnc32)cc1	none (no result: DAT uptake mod)
CCS(=O)(=O)N1CCN(S(=O)(=O)c2ccccc2)CC1	DAT uptake mod -9.6 (no result: D1 mod, PKA kinase inh, JNK3 inh, ROCK2 blocker)
COc1ccc(C(=O)N2CCC(C(=O)NCc3ccccn3)CC2)cc1	none
Cc1cc2nc3n(c2cc1C)CC1CC(C(=O)NCc2cccc(C(F)(F)F)c2)N(C)C31 (configuration not stated)	none (no result: D1 mod, PKA kinase inh, JNK3 inh, ROCK2 blocker)
CN(C)CCCN(C(=O)c1cccs1)c1nc(-c2ccccc2)cs1	D1 mod -4.8
CC(CCc1ccco1)NC(=O)Nc1cccc(F)c1 (configuration not stated)	DAT uptake mod -2.6
CCC(C)Nc1nc(OCC(F)(F)F)nc(OCC(F)(F)F)n1 (configuration not stated)	none
COc1ccccc1-c1cc(C(=O)NC(C)c2ccccc2)no1 (configuration not stated)	none
COc1ccc(-n2ncc3c(NCC(C)C)ncnc32)cc1	D1 mod -4.2
Cc1ccc(C(=O)Nc2nc(C(C)(C)C)cs2)s1	none (no result: D1 mod, PKA kinase inh, JNK3 inh, ROCK2 blocker)
Cn1cnc2c(sc3nc(N4CCOCC4)c4c(c32)CC(C)(C)OC4)c1=O	D1 mod 3.6 (no result: DAT uptake mod)
COC(=O)c1cccc2c1-c1ccccc1/C2=N/O	JNK3 inh 54, ROCK2 blocker 20 (no result: DAT uptake mod)
Nc1nonc1-c1nc2ccccc2[nH]1	ROCK2 blocker 61
COc1ccc(Cl)cc1NC(=O)CN1CCC(n2nnc3cc(F)ccc32)CC1	none
O=C(Nc1ccc2c(c1)OCO2)c1noc2c1CCCCC2	D1 mod -4.4
COc1ccc(C(=O)N2CCOCC2)cc1Br	none
Cc1ccc2nc(C3CCN(S(=O)(=O)c4ccc5ccccc5c4)CC3)[nH]c2c1	none (no result: D1 mod, PKA kinase inh, JNK3 inh, ROCK2 blocker)
COC(=O)[C@@H]1CCCN1C(=O)[C@@H](NC(=O)OC(C)(C)C)C(C)C	none (no result: D1 mod, PKA kinase inh, JNK3 inh, ROCK2 blocker)
Oc1cccc(Nc2nc(NCC3CCCO3)c3ccccc3n2)c1 (configuration not stated)	D1 mod -5
Cc1ccccc1NC(=O)c1cnc2ccccn2c1=O	D1 mod -5.8
O=C(NCCN1CCN(c2ccccc2)CC1)C1CCN(S(=O)(=O)N2CCOCC2)CC1	none
CN(CCO)c1ncnc2nc[nH]c12	ROCK2 blocker 37 (no result: D1 mod)
Cc1ccc(S(=O)(=O)Nc2nc(C)c(NC(=O)Nc3ccc(Cl)cc3Cl)s2)cc1	none (no result: D1 mod, PKA kinase inh, JNK3 inh, ROCK2 blocker)
CCn1c(C)csc1=NC(=O)c1ccccc1O	JNK3 inh 23
O=C(O)CSc1nc2ccccc2c(=O)[nH]1	none (no result: D1 mod, PKA kinase inh, JNK3 inh, ROCK2 blocker)
CCCCCn1c(SCCCC)nc2c1c(=O)[nH]c(=O)n2C	D1 mod 20
CCOc1ccc(CCNC(=O)C2CCN(c3nn4c(=O)cc(C)nc4s3)CC2)cc1OCC	none
CCCn1nnc(NC(=O)COc2cc(C)ccc2C(C)C)n1	DAT uptake mod -8.9
COc1ccc(-c2cc(-c3ccccc3)nc(N3CCCC3)n2)cc1OC	D1 mod -8.7
Cc1oc2ccc(O)cc2c1C(=O)OC(C)C	none (no result: D1 mod, PKA kinase inh, JNK3 inh, ROCK2 blocker)
COC(=O)CCC(=O)NC(=S)Nc1cc(Cl)ccc1Cl	none (no result: D1 mod, PKA kinase inh, JNK3 inh, ROCK2 blocker)
